Results taken from PubChem BioAssay AID1159580 (chemical genetic matrix, 2015).
“And” between values parts separate entries of the source, which are not always exact repeats. Equal entries are not always repeated. About 2,000 (36%) of roughly 5,500 compounds were called active. Inconclusive results (about 18%) are left out. Cut-off read from the data, not from the text of the source: active = normalized growth mostly below about 0.91 (no sharp cut-off); inconclusive = no clear call, values can overlap the other calls; inactive = mostly above about 0.92. The list shows a part of the results.

Assay: chemical genetic growth profiling, strain panel (AID 1159580);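 note: tested at 20 µM; growth read once vehicle control cultures reached saturation at 30 °C; 1 = growth at the plate median or of vehicle wells; lower values mean less growth of the strain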
Conditions: S. cerevisiae deletion strains, growth OD

Measured: normalized growth

C[n+]1c2cc(N)ccc2cc2ccc(N)cc21
inactive: locus YBR021W, strain FUR4, stronger effect = lower value 1.11 | locus YBR171W, strain sec66, stronger effect = lower value 0.934 | locus YDL185W, strain tfp1, stronger effect = lower value 0.938 | locus YER110C, stronger effect = lower value 0.961 | locus YER155C, strain BEM2, stronger effect = lower value 0.935 | locus YGL078C, strain dbp3, stronger effect = lower value 0.937 | locus YGL167C, strain pmr1, stronger effect = lower value 0.938 | locus YHR094C, strain hxt1, stronger effect = lower value 0.939 | locus YIL125W, strain kgd1, stronger effect = lower value 0.945 | locus YJR066W, strain TOR1, stronger effect = lower value 0.849
0.724 (active) and 0.882 (inactive): locus YHR030C, strain SLT2, stronger effect = lower value
active: locus YAL013W, strain DEP1, stronger effect = lower value 0.748 | locus YAL021C, strain ccr4, stronger effect = lower value 0.335 | locus YAL026C, strain drs2, stronger effect = lower value 0.586 | locus YAL030W, strain snc1, stronger effect = lower value 0.505 | locus YBL061C, strain skt5, stronger effect = lower value 0.616 | locus YBR009C, strain hhf1, stronger effect = lower value 0.356 | locus YBR023C, strain chs3, stronger effect = lower value 0.666 | locus YBR229C, strain ROT2, stronger effect = lower value 0.888 | locus YBR231C, strain swc5, stronger effect = lower value 0.359 | locus YBR279W, strain paf1, stronger effect = lower value 0.701 | locus YCL011C, strain gbp2, stronger effect = lower value 0.438 | locus YCL016C, strain dcc1, stronger effect = lower value 0.331 | locus YCL029C, strain bik1, stronger effect = lower value 0.67 | locus YCL069W, strain vba3, stronger effect = lower value 0.588 | locus YCR088W, strain abp1, stronger effect = lower value 0.55 | locus YDL005C, strain med2, stronger effect = lower value 0.572 | locus YDL035C, strain GPR1, stronger effect = lower value 0.72 | locus YDL040C, strain nat1, stronger effect = lower value 0.718 | locus YDL074C, strain BRE1, stronger effect = lower value 0.575 | locus YDL101C, strain DUN1, stronger effect = lower value 0.761 | locus YDL134C, strain PPH21, stronger effect = lower value 0.726 | locus YDL192W, strain arf1, stronger effect = lower value 0.844 | locus YDR001C, strain nth1, stronger effect = lower value 0.74 | locus YDR069C, strain doa4, stronger effect = lower value 0.591 | locus YDR101C, strain arx1, stronger effect = lower value 0.81 | locus YDR137W, strain rgp1, stronger effect = lower value 0.616 | locus YDR150W, strain NUM1, stronger effect = lower value 0.831 | locus YDR159W, strain sac3, stronger effect = lower value 0.77 | locus YDR162C, strain NBP2, stronger effect = lower value 0.723 | locus YDR195W, strain ref2 1.22 [resistant] | locus YDR297W, strain sur2, stronger effect = lower value 0.652 | locus YDR318W, strain mcm21, stronger effect = lower value 0.834 | locus YDR334W, strain swr1, stronger effect = lower value 0.412 | locus YDR335W, strain msn5, stronger effect = lower value 0.499 | locus YDR388W, stronger effect = lower value 0.722 | locus YDR392W, strain spt3, stronger effect = lower value 0.352 | locus YDR502C, strain sam2, stronger effect = lower value 0.793 | locus YEL003W, strain gim4, stronger effect = lower value 0.491 | locus YEL037C, strain rad23, stronger effect = lower value 0.437 | locus YEL061C, strain CIN8 (second series), stronger effect = lower value 0.652 | locus YEL061C, strain CIN8, stronger effect = lower value 0.851 | locus YER015W, strain faa2, stronger effect = lower value 0.498 | locus YER016W, strain bim1, stronger effect = lower value 0.479 | locus YER111C, strain swi4, stronger effect = lower value 0.633 | locus YER155C, strain BEM2 (second series), stronger effect = lower value 0.272 | locus YER167W, strain BCK2, stronger effect = lower value 0.754 | locus YFR010W, strain ubp6, stronger effect = lower value 0.536 | locus YGL086W, strain mad1, stronger effect = lower value 0.778 | locus YGL173C, strain kem1, stronger effect = lower value 0.481 | locus YGL227W, strain vid30, stronger effect = lower value 0.671 | locus YGL240W, strain doc1, stronger effect = lower value 0.63 | locus YGL248W, strain PDE1, stronger effect = lower value 0.758 | locus YGL253W, strain hxk2, stronger effect = lower value 0.425 | locus YGR078C, strain PAC10, stronger effect = lower value 0.722 | locus YGR135W, strain pre9, stronger effect = lower value 0.777 | locus YGR229C, strain SMI1, stronger effect = lower value 0.704 | locus YGR252W, strain gcn5, stronger effect = lower value 0.531 | locus YHR013C, strain ard1, stronger effect = lower value 0.397 | locus YHR027C, strain rpn1, stronger effect = lower value 0.546 | locus YHR079C, strain IRE1 (second series), stronger effect = lower value 0.779 | locus YHR079C, strain IRE1, stronger effect = lower value 0.841 | locus YHR129C, strain ARP1, stronger effect = lower value 0.897 | locus YHR142W, strain chs7, stronger effect = lower value 0.44 | locus YHR200W, strain rpn10, stronger effect = lower value 0.682 | locus YIL066C, strain RNR3, stronger effect = lower value 0.792 | locus YIL073C, strain SPO22, stronger effect = lower value 0.534 | locus YIR030C, strain dcg1, stronger effect = lower value 0.859 | locus YJL092W, strain hpr5, stronger effect = lower value 0.253 | locus YJL095W, strain BCK1 (second series), stronger effect = lower value 0.487 | locus YJL095W, strain BCK1, stronger effect = lower value 0.486 and 0.879 | locus YJL115W, strain asf1, stronger effect = lower value 0.369 | locus YJL129C, strain trk1, stronger effect = lower value 0.773 | locus YJL134W, strain LCB3, stronger effect = lower value 0.912 | locus YJL154C, strain vps35, stronger effect = lower value 0.808 | locus YJL164C, strain tpk1, stronger effect = lower value 0.417 | locus YJL166W, strain qcr8, stronger effect = lower value 0.392 | locus YJL168C, strain set2, stronger effect = lower value 0.91 | locus YJL187C, strain SWE1 (second series), stronger effect = lower value 0.708 | locus YJR043C, strain POL32, stronger effect = lower value 0.703 | locus YJR075W, strain HOC1, stronger effect = lower value 0.566
